SNCA viab count – cell viability loss counter-screen; HEK-293-SNCA-luc viability, GF-AFC fluorescence, 24 h; 150,000 compounds, 0.12% hits; Potency, µM (titrated, usually from 57.1 µM), hits mostly cytotoxic; note: nearly all actives have a fitted effect of over 30% in size
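HEK-293-SNCA-luc cells (1500/well) plated 24 h, then exposed 24 h to a dilution series; GF-AFC added 30 min at 37C, fluorescence 405/540 nm; normalised to medium-only and DMSO wells, Hill fit.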
IP6K1 inh – inhibitors of human IP6K1 | Q92551 | IP6K1 kinase, ADP-Glo luminescence, 2 h; stronger effect = lower value | activity change, % (series mostly up to about 58 µM) | 140,000 compounds, 0.81% hits | AID 1645851; in the data active = activity change below about -25%
Target sequence (Q92551 whole entry, looked up): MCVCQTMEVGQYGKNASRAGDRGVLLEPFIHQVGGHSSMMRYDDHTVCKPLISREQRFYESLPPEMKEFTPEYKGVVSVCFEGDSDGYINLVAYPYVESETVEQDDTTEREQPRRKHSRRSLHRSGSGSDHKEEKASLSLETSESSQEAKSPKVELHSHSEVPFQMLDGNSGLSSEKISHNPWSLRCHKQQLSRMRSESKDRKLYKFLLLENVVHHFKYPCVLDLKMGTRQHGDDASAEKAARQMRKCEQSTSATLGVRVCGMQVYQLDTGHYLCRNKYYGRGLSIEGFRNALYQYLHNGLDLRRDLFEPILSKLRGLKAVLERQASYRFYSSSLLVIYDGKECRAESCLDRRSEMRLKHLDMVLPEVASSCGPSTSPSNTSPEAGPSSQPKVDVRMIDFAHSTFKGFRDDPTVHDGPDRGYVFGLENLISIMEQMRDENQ
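ADP-Glo luminescence measures ADP made by human IP6K1 during a 2 h RT reaction with ATP/IP6 (mix at 1.3 mM/130 uM); top library doses 57.5 and 19.1 uM final.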
GPT2 inhibitor – blocks human glutamate pyruvate transaminase 2. Q8TD30. Recombinant GPT2, coupled pyruvate oxidase/HRP Amplex Red fluorescence. Potency, µM (titrated, usually from 57.7 µM), most hits filed as inhibitors. 100,000 compounds, 0.25% hits; note: nearly all actives have a fitted effect of over 60% in size
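Inhibition is scored from Amplex Red fluorescence generated when pyruvate oxidase and HRP act on pyruvate released by GPT2. Reactions contain 10ng/uL enzyme, 250uM a-KG and 2mM L-alanine and run 30 min at room temperature.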
SNCA expr inh – inhibitors of alpha-synuclein (SNCA) gene expression | 140,000 compounds, 0.17% hits | Potency, µM (top dose mostly 57.2 µM), actives largely listed as inhibitors | HEK-293 SNCA-luciferase knock-in, luminescence, 24 h; note: nearly all actives have a fitted effect of over 45% in size
IP6K1 inh cnf – human IP6K1 inhibition, confirmatory; shares compounds with IP6K1 inh; recombinant IP6K1 kinase, ADP-Glo luminescence, 2 h; Potency, µM (series often up to 49 µM), usual class: inhibitors; 1,200 compounds, 13% hits; note: nearly all actives have a fitted effect of over 65% in size
Numbers stand for hits; ! = not active in a repeat; [ ] = another dose, or the depositor's remark. A selection: hits, their analogues and other compounds. The true share with any hit is near 1%. Unless noted, calls come from the whole dose curve; as a rule, active = well fitted curve in the direction sought with a large enough effect; inconclusive = small, poorly fitted or top-dose-only effect, or another doubt; inactive = no such curve, though single readings can be large; an effect the other way counts as inactive or inconclusive.

For CO/N=C(/C(=O)N[C@@H]1C(=O)N2C(C(=O)OCOC(=O)C(C)(C)C)=C(C)CS[C@H]12)c1csc(N)n1 the results were SNCA viab count inactive, IP6K1 inh inactive, GPT2 inhibitor inactive and SNCA expr inh inactive.
O=C(NCc1ccc(F)cc1)c1nc2sccn2c1-c1ccc(C(F)(F)F)cc1 was read as SNCA viab count inactive, IP6K1 inh inactive, GPT2 inhibitor inactive and SNCA expr inh inconclusive.
`Cc1cccc(NC(=O)N2CCCC2c2noc(COc3ccc(F)cc3)n2)c1` (configuration not stated) gave SNCA viab count inactive, IP6K1 inh inactive, GPT2 inhibitor inactive and SNCA expr inh inactive.
C#C[C@]1(OC(C)=O)CC[C@H]2[C@@H]3CCC4=C/C(=N/O)CC[C@@H]4[C@H]3CC[C@@]21CC was read as SNCA viab count inactive, IP6K1 inh -59, GPT2 inhibitor inactive, SNCA expr inh inactive and IP6K1 inh cnf inconclusive.
Cc1ccc(-c2csc(=Nc3ccc(F)cc3)n2Cc2ccc3c(c2)OCO3)cc1C was read as SNCA viab count inactive, IP6K1 inh -36, SNCA expr inh inactive and IP6K1 inh cnf inactive.
For CCN1C(C(=O)c2ccccc2)=C(OC(=O)COc2ccccc2)c2ccccc2S1(=O)=O the results were SNCA viab count inconclusive, IP6K1 inh -29, SNCA expr inh inconclusive and IP6K1 inh cnf inconclusive.
For O=C(Nc1ccccc1-c1cn2c(CN3CCNCC3)csc2n1)c1cnc2ccccc2n1 the results were SNCA viab count inconclusive, IP6K1 inh -29, GPT2 inhibitor inconclusive, SNCA expr inh inactive and IP6K1 inh cnf inconclusive.
Screening CO/N=C(/C(=O)N[C@@H]1C(=O)N2C(C(=O)O)=C(CSC(=O)c3ccco3)CS[C@H]12)c1csc(N)n1 returned SNCA viab count inactive, IP6K1 inh -49!, GPT2 inhibitor inactive and IP6K1 inh cnf inconclusive.
Screening FC(F)(F)c1ccc(-c2noc([C@@H]3Cc4nc[nH]c4CN3CC3CCCCC3)n2)cc1 returned SNCA viab count inactive, IP6K1 inh inactive, GPT2 inhibitor inconclusive and SNCA expr inh inconclusive.
Screening CC(C)NC(=O)C[C@@H]1c2nc(NC(=O)c3ccc(C(C)(C)C)cc3)sc2C[C@@H]2[C@](C)(CO)[C@H](O)CC[C@]21C returned SNCA viab count inactive, IP6K1 inh inactive, GPT2 inhibitor inactive and SNCA expr inh inactive.
`Cc1ccc(-c2csc(=Nc3ccccc3)n2Cc2ccc3c(c2)OCO3)cc1C` gave SNCA viab count inactive, IP6K1 inh inactive and SNCA expr inh inactive.
`COc1cccc(NC(=O)c2nnn(Cc3ccc(OC)c(Br)c3)c2N)c1` gave SNCA viab count inactive, IP6K1 inh -27, SNCA expr inh inactive and IP6K1 inh cnf inconclusive.
For NC(=O)Cc1c[nH]c2ncc(-c3ccccc3F)cc12 the results were SNCA viab count inactive, IP6K1 inh -38, GPT2 inhibitor inconclusive, SNCA expr inh inactive and IP6K1 inh cnf inconclusive.
`Cc1nn2c(c1-c1ccccc1-c1ccccc1)N(Cc1ccccc1)CCC2` gave SNCA viab count inconclusive, IP6K1 inh inactive, GPT2 inhibitor inactive and SNCA expr inh inconclusive.
For COc1ccccc1-c1cccc(CN2CCC(NC(=O)Nc3ccc(C)c(F)c3)CC2)c1 the results were SNCA viab count inactive, IP6K1 inh inactive, GPT2 inhibitor inactive and SNCA expr inh inactive.
Cc1ccc(-c2cccc(CN3CCCC(NC(=O)c4c(C)noc4C)C3)c2)cc1Cl (configuration not stated) was read as SNCA viab count inactive, IP6K1 inh inactive, GPT2 inhibitor inactive and SNCA expr inh inconclusive.
`CS(=O)(=O)N1CCC2(CC1)CN(c1cccc(F)c1)C2c1ccccc1` (configuration not stated) gave SNCA viab count inactive, IP6K1 inh inactive, GPT2 inhibitor inactive and SNCA expr inh inactive.
Screening C[C@@H]1CN(c2cc(C3CC(O)C3)ncn2)C[C@H](C)O1 (some centres not stated) returned SNCA viab count inactive, IP6K1 inh -31, GPT2 inhibitor inactive[11.5 µM], SNCA expr inh inactive and IP6K1 inh cnf inactive.
For Cc1ccc(NC(=O)c2nc3sccn3c2-c2cccc(C(F)(F)F)c2)cc1 the results were SNCA viab count inactive, IP6K1 inh inactive, GPT2 inhibitor inactive and SNCA expr inh inactive.
O=C(NCc1ccc(F)cc1)c1ccc2nnc(-c3cccc(C(F)(F)F)c3)n2c1 was read as SNCA viab count inconclusive, IP6K1 inh inactive, GPT2 inhibitor inactive and SNCA expr inh inconclusive.
For Cc1ccc2c(c1)C(=O)C(=O)N2Cc1ccc(OC(C)C)cc1 the results were SNCA viab count inconclusive, IP6K1 inh -38, SNCA expr inh inconclusive and IP6K1 inh cnf inactive.
CCN1CCC2(CCC1=O)CN(Cc1nc(CCOC)no1)CCN2C (configuration not stated) was read as SNCA viab count inactive, IP6K1 inh -33, GPT2 inhibitor inactive[11.5 µM], SNCA expr inh inactive and IP6K1 inh cnf inactive.
Cc1ccc(CN(Cc2ccco2)c2cnc(S(C)(=O)=O)nc2C(=O)Nc2ccc(Br)cc2)o1 was read as SNCA viab count inactive, IP6K1 inh -27, SNCA expr inh inactive and IP6K1 inh cnf inactive.
Screening NC(=O)Cc1c[nH]c2ncc(-c3ccccc3Oc3ccccc3)cc12 returned SNCA viab count inactive, IP6K1 inh inactive, GPT2 inhibitor inactive and SNCA expr inh inconclusive.
Cn1ncc2c(C(=O)NC3CCOCC3)cc(-c3ccc(F)cc3)nc21 was read as IP6K1 inh inactive.
Screening COc1cc2c(NC3CCN(C(C)C)CC3)nc(C3CCCCC3)nc2cc1OCCCN1CCCC1 returned SNCA viab count inconclusive, IP6K1 inh inactive, GPT2 inhibitor inactive and SNCA expr inh inactive.
`CN1C(=O)NC(Cc2c[nH]c3c(Cl)cccc23)C1=O` (configuration not stated) gave IP6K1 inh cnf inactive.
Screening COc1ccc(CN(Cc2ccco2)c2cnc(S(C)(=O)=O)nc2C(=O)Nc2ccc(C)cc2C)cc1 returned SNCA viab count inactive, IP6K1 inh -26, SNCA expr inh inactive and IP6K1 inh cnf inactive.
`COc1ccccc1-c1cccc(CN2CCCC(C(=O)NC(C)C)C2)c1` (configuration not stated) gave SNCA viab count inactive, IP6K1 inh inactive, GPT2 inhibitor inactive and SNCA expr inh inactive.
O=C(Nc1ccc(N2CCOCC2)c(C(=O)O)c1)c1ccc(Br)cc1 was read as SNCA viab count inactive, IP6K1 inh -33, SNCA expr inh inactive and IP6K1 inh cnf inconclusive.
For CC1(CCCCc2ccccc2)COc2ccc(C(=O)NCCN3CCOCC3)cc2N1 (configuration not stated) the results were SNCA viab count inactive, IP6K1 inh inactive, GPT2 inhibitor inactive and SNCA expr inh inconclusive.
`CC(=O)NC1(C)CCN(Cc2ccc(-c3ccc(Oc4ccccc4)cc3)cc2)C1` (configuration not stated) gave SNCA viab count inactive, IP6K1 inh inactive, GPT2 inhibitor inactive and SNCA expr inh inactive.
Screening O=C(Nc1noc2ccccc12)c1cccc(Cl)c1Cl returned SNCA viab count inactive, IP6K1 inh inactive and SNCA expr inh inconclusive.
COc1ccc(-c2coc3cc(O)cc(O)c3c2=O)cc1 was read as SNCA viab count inactive, GPT2 inhibitor inactive and SNCA expr inh inconclusive.
Screening COc1ccc(CN2CCn3c(nn(-c4ccc([N+](=O)[O-])cc4)c3=O)C2)cc1 returned SNCA viab count inactive, IP6K1 inh inactive, GPT2 inhibitor inactive and SNCA expr inh inactive.

Screening data as filed in PubChem BioAssay.
